Here are results for 40 sequences from the OligoGym collection.
Note: reference of the scale not given here.

The target in one test is DDB2. As to the kind of experiment: pooled miR-30 sensor sort-seq; sequence = guide strand. As to conditions: shRNA.
TTCGGCTACTAGCAGACACATC gave a sensor-assay potency score (higher = more potent) of -1.25. Consider TAGAGCTGACACATCATCTTCC, for which the sensor-assay potency score (higher = more potent) is 0.382.

In turn, TGACACATCATCTTCCCTGAGT registered a sensor-assay potency score (higher = more potent) of 0.0365. In turn, TTTAACAAATCGCCACCTCTGC came in with a sensor-assay potency score (higher = more potent) of -0.868.

In the case of TTTGAAATTAGGATCTGGGTAT, the sensor-assay potency score (higher = more potent) is -0.00871. Same read-out and setting: with TTTAGTTCCAAGATAACCTTGG the figure was 0.69.

TAATATCCGGTAAGAATCCAGA: the sensor-assay potency score (higher = more potent) was -0.584. TAATACAATCTCGGAGGTCTTC came in with a sensor-assay potency score (higher = more potent) of -0.478. TTTTGAAATTAGGATCTGGGTA yielded a sensor-assay potency score (higher = more potent) of -0.102. Same read-out and setting: to TCTGAGTCACATCTTCTGCTAG belongs -0.241; to TAAAGTCTTGCAGCCTAGTTGT, -0.222. The same measure, in the same setting: with TTTGCCGTCCATGTTCAGCAGG the figure was -0.642; with TCCATCGAACACGTCGATCGTC, -0.818.

A further test addresses DDX28. The test is described as above. As to conditions: shRNA.
For TTCCAGGAAGCTTTCATCCAGC, the sensor-assay potency score (higher = more potent) was -0.626. Still for that read-out and setting: with TAGTCCTGGAAGACTTCTCCTT the figure was -1.12; with TTCTGCTCTGTCACGATGCTTG, -0.667. The sequence TAGCTGAGAGTCTTGCCACTGC came in with a sensor-assay potency score (higher = more potent) of -0.373.

TTGGATTTTGTGGTCATCCAGA came in with a sensor-assay potency score (higher = more potent) of -0.675.

As for ATAATTGACAACCAGCTCCACA, the sensor-assay potency score (higher = more potent) is -0.971. Take TCATCCAACACCAAGAAGGAGA: the sensor-assay potency score (higher = more potent) was -0.925. The same measure, in the same setting: with TTGACAACCAGCTCCACACCAG the figure was -0.162. Regarding TAGTGCGTGCAGCACACGGGGC, the sensor-assay potency score (higher = more potent) was -1.65. On to TTCGTCGGGACTGCGGACCGTG, for which the sensor-assay potency score (higher = more potent) is -0.386. Sequence TATGTCTCGGGAGCTCTTCTGG gave a sensor-assay potency score (higher = more potent) of -0.986. Consider TAATCTTGCAGCGTTGGGGGGA, for which the sensor-assay potency score (higher = more potent) is -0.579.

The target of a further test is DDX49. The description is as above. As to conditions: shRNA.
TTCTTCTTGATCTGCTCCTCGA came in with a sensor-assay potency score (higher = more potent) of -0.688. Sequence TCTTTCTGCTTCATCATGGAGT yielded a sensor-assay potency score (higher = more potent) of -0.0519. On the same count and under the same terms, with TTGTGGTTGATGACCACCTGTA the figure was -0.316. On to TTTGATCTCACACTCTCTTCGC, for which the sensor-assay potency score (higher = more potent) was -0.199. The same measure, in the same setting: with TAGATGCTGGACTTGAACTTGG the figure was -0.112; with TCTGTTGCGATCAGGATCCGGT, 0.242. Same read-out and setting: to TCGTACTGTGTCACCAGCGTGA belongs -0.48; to TTGATGACCACCTGTACCGTAG, -0.168.

Regarding TTGATCTCACACTCTCTTCGCA, the sensor-assay potency score (higher = more potent) is -0.0453. The same measure, in the same setting: with TTGATCTGCTCCTCGATGGCGT the figure was 0.0961; with TGATCTCACACTCTCTTCGCAC, -1.01. Still for that read-out and setting: to TCATCCATCACCAGGAAGCGGA belongs -1.17.

Another test deals with DEF6. The test is described as above. As to conditions: shRNA.
In the case of TTGTGTAGGGACGTCTTCCCCT, the sensor-assay potency score (higher = more potent) is -0.678.

With TCTTCCAGCAGTCTGGTCTGAG, the sensor-assay potency score (higher = more potent) is -0.41. As for TTGAAGAGGCACCAGAGGCGGA, the sensor-assay potency score (higher = more potent) is -1.08.
